Article PMC7862700, “An all-to-all approach to the identification of sequence-specific readers for epigenetic DNA modifications on cytosine”

What was measured:
Assay in all cases: DAPPL (digital affinity profiling via proximity ligation, sequencing); 10 mM Tris-HCl pH 7.5, 50 mM NaCl, 1 mM DTT, 4% glycerol, room temperature, 30 min; GST-TFs on glutathione beads, 16-mer random dsDNA library, 0.1% formaldehyde crosslink after washing; high values mean tight binding
FLI1 = target: T1, FLI1 (Homo sapiens, UniProt Q01543 1-452); details: protein: recombinant; tags: N-terminal GST; dsDNA, one strand shown
T1 sequence: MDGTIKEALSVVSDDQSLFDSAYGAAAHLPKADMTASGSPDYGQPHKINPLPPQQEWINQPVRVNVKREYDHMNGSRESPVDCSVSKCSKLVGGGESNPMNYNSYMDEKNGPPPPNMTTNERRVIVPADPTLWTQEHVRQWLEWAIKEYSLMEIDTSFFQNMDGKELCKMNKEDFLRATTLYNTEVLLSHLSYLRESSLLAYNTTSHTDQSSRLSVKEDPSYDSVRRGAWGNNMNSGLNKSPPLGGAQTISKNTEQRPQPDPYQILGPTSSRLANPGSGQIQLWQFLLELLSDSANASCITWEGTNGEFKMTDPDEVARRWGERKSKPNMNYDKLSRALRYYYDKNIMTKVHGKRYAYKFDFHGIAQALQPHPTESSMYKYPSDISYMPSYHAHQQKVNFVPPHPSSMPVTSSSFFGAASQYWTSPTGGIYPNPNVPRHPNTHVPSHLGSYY
Method in brief: (§1)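 Pools were built from human transcription factors expressed in yeast as GST fusions, captured on glutathione beads and DNA-barcoded, along with a tag-only sample. Incubation with 200 nmole of a 16-mer random double-stranded DNA library lasted 30 min at room temperature in Tris/NaCl/DTT/glycerol buffer, and was followed by washing, 0.1% formaldehyde crosslinking, proximity ligation, PCR amplification and Illumina NextSeq500 sequencing. Binding signal is the quotient of each hexamer's read frequency for a factor and its frequency for the tag-only sample.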

ELK1 = target: T2, ELK1 (Homo sapiens, UniProt P19419 1-428); details: protein: recombinant; tags: N-terminal GST; dsDNA, one strand shown
T2 sequence: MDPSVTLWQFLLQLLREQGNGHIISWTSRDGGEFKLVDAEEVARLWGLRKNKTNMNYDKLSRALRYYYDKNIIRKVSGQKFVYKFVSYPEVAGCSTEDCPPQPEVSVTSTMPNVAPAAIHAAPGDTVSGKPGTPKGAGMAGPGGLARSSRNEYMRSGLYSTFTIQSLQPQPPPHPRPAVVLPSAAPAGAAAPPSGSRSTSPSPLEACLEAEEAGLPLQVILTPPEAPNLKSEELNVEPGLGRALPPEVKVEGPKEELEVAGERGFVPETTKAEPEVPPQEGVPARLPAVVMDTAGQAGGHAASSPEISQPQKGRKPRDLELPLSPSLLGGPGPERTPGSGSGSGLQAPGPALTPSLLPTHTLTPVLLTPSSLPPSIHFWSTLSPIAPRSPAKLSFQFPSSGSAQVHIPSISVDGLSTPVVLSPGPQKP
Method in brief: as §1

GABPA = target: T3, GABPA (Homo sapiens, UniProt Q06546 1-454); details: protein: recombinant; tags: N-terminal GST; dsDNA, one strand shown
T3 sequence: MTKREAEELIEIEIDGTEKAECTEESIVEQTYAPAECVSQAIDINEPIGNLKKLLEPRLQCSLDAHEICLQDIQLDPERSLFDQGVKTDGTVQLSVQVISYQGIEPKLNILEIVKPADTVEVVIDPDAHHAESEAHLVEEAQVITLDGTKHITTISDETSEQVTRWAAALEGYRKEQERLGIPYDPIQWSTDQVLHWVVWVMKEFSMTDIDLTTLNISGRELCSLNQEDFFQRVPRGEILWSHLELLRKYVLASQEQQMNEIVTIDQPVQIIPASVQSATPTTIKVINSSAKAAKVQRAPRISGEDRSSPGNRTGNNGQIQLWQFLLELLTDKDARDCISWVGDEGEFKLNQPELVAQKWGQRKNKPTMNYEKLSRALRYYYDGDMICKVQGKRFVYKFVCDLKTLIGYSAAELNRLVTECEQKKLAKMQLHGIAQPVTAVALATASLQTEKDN
Method in brief: as §1

ERG = target: T4, ERG (Homo sapiens, UniProt P11308 1-479); details: protein: recombinant; tags: N-terminal GST; dsDNA, one strand shown
T4 sequence: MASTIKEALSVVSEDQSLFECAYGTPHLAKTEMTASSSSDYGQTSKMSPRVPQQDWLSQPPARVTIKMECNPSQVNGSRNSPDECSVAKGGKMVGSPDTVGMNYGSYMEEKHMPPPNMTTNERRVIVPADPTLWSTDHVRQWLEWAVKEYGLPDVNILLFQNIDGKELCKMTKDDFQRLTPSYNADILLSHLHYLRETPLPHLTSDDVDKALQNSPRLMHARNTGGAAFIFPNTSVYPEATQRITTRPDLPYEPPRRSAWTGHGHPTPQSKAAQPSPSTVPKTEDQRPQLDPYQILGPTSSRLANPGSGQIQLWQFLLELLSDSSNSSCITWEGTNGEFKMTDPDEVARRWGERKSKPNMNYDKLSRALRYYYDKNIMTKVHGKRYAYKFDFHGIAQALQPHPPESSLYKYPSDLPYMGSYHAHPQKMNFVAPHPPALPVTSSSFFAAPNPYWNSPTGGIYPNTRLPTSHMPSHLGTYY
Method in brief: as §1

ELF1 = ELF1 (Homo sapiens, UniProt P32519 1-619); details: protein: recombinant; tags: N-terminal GST; dsDNA, one strand shown
Sequence of ELF1 (P32519 whole entry): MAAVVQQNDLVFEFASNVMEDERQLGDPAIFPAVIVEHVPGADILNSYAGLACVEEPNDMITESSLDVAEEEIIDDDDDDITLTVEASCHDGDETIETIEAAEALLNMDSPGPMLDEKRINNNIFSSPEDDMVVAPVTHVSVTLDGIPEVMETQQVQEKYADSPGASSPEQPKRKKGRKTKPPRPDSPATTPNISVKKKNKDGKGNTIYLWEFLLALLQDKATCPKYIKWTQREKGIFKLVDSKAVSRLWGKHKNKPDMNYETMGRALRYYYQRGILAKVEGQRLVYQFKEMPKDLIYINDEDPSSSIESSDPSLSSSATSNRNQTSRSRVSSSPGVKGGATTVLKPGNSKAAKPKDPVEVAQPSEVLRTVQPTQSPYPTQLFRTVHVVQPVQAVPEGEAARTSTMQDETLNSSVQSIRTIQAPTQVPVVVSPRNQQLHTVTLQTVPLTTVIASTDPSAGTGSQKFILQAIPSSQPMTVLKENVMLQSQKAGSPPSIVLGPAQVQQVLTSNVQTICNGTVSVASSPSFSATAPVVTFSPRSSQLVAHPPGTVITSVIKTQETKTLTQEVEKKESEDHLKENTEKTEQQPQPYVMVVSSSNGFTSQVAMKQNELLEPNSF
Method in brief: as §1

EHF = target: T5, EHF (Homo sapiens, UniProt Q9NZC4 1-300); details: protein: recombinant; tags: N-terminal GST; dsDNA, one strand shown
T5 sequence: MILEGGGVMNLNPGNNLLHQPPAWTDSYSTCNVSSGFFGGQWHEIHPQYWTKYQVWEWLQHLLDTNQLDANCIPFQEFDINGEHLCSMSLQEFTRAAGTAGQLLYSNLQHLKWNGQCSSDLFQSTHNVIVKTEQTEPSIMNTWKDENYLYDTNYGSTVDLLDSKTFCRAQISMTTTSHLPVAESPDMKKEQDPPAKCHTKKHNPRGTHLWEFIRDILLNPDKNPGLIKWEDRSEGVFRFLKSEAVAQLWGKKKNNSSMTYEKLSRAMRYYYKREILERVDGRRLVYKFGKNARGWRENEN
Method in brief: as §1

SPI1 = SPI1 (Homo sapiens, UniProt P17947 1-270); details: protein: recombinant; tags: N-terminal GST; dsDNA, one strand shown
Method in brief: as §1

SPIB = SPIB (Homo sapiens, UniProt Q01892 1-262); details: protein: recombinant; tags: N-terminal GST; dsDNA, one strand shown
Sequence of SPIB (Q01892 whole entry): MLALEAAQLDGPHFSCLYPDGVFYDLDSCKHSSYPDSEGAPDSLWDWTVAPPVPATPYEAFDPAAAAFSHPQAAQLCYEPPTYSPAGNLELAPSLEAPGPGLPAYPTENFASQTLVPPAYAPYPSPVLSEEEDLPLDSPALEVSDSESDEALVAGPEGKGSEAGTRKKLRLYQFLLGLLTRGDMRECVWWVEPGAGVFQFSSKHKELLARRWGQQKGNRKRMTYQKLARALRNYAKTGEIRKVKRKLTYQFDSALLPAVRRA
Method in brief: as §1

ELK3 = target: T6, ELK3 (Homo sapiens, UniProt P41970 1-407); details: protein: recombinant; tags: N-terminal GST; dsDNA, one strand shown
T6 sequence: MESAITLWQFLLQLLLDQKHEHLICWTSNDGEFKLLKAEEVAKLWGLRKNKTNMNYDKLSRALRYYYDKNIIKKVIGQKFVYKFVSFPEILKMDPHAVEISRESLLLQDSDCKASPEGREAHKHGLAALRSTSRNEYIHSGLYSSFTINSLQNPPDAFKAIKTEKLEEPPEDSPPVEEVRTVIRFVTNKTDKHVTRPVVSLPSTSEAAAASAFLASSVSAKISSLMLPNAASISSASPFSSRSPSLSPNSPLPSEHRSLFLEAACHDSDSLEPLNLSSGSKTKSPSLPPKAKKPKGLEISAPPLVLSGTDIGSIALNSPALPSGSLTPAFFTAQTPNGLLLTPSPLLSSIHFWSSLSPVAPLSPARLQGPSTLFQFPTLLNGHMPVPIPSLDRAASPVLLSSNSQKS
Method in brief: as §1

FEV = target: T7, FEV (Homo sapiens, UniProt Q99581 1-238); details: protein: recombinant; tags: N-terminal GST; dsDNA, one strand shown
T7 sequence: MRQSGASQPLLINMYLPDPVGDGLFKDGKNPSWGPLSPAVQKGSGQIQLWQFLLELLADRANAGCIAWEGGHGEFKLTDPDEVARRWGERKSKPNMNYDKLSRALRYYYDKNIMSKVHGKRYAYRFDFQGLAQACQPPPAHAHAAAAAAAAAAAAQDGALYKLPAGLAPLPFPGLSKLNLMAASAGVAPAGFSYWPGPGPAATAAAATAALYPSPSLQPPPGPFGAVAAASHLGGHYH
Method in brief: as §1

ETV5 = ETV5 (Homo sapiens, UniProt P41161 1-510); details: protein: recombinant; tags: N-terminal GST; dsDNA, one strand shown
Sequence of ETV5 (P41161 whole entry): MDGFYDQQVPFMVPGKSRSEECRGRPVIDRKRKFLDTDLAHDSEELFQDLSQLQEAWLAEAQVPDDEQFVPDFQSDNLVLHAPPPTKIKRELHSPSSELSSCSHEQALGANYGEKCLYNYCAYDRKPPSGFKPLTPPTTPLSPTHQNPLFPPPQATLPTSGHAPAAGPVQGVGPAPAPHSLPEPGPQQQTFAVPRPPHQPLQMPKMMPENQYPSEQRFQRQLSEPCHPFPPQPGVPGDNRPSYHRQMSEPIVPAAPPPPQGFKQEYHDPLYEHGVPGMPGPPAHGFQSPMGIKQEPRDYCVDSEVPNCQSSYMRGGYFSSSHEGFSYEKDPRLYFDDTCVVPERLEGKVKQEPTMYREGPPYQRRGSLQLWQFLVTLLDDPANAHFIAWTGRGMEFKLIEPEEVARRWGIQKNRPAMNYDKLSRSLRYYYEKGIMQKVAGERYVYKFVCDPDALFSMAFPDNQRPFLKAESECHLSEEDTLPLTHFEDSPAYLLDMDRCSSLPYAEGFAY
Method in brief: as §1

HSF1 = HSF1 (Homo sapiens, UniProt Q00613 1-529); details: protein: recombinant; tags: N-terminal GST; chain copies: 3; dsDNA, one strand shown
Sequence of HSF1 (Q00613 whole entry): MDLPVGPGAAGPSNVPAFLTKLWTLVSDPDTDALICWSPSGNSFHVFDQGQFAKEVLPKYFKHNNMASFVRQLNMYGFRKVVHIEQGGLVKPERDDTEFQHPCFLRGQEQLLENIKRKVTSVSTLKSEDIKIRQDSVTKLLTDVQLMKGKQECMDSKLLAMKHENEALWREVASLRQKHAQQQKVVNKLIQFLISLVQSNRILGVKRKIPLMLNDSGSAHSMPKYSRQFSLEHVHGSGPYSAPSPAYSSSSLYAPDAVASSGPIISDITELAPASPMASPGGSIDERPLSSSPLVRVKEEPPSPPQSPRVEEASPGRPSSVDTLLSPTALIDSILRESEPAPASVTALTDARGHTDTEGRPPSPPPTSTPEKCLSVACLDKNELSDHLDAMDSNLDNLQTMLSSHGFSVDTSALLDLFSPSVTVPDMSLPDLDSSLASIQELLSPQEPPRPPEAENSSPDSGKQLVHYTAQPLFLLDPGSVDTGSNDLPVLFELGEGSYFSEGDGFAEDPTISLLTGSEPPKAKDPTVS
Method in brief: as §1

SPIC = target: T8, SPIC (Homo sapiens, UniProt Q8N5J4 1-248); details: protein: recombinant; tags: N-terminal GST; dsDNA, one strand shown
T8 sequence: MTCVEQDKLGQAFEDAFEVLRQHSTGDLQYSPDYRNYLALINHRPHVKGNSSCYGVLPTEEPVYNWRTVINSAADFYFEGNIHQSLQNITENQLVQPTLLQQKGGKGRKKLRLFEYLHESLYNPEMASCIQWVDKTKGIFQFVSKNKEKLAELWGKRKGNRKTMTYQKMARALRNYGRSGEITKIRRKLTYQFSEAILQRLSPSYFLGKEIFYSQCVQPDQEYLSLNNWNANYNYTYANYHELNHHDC
Method in brief: as §1

ELF4 = ELF4 (Homo sapiens, UniProt Q99607 1-663); details: protein: recombinant; tags: N-terminal GST; dsDNA, one strand shown
Sequence of ELF4 (Q99607 whole entry): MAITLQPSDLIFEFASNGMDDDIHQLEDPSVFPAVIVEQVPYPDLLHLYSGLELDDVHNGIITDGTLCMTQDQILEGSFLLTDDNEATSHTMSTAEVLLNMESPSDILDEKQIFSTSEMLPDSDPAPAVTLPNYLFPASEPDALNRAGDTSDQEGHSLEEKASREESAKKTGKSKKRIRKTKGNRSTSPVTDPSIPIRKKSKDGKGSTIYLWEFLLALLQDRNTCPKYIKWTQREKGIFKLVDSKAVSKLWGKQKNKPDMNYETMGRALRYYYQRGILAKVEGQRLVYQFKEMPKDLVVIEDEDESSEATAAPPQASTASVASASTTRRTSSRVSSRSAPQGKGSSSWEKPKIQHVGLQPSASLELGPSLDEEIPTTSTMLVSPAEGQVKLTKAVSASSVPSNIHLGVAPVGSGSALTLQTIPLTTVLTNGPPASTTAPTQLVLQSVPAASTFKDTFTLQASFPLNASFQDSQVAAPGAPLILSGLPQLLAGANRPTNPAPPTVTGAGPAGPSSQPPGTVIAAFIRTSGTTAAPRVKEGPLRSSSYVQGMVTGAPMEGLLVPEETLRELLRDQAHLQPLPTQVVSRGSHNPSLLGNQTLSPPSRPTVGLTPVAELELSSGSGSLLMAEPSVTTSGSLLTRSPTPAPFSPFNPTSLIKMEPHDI
Method in brief: as §1

ELK4 = target: T9, ELK4 (Homo sapiens, UniProt P28324-2 1-405); details: protein: recombinant; tags: N-terminal GST; dsDNA, one strand shown
T9 sequence: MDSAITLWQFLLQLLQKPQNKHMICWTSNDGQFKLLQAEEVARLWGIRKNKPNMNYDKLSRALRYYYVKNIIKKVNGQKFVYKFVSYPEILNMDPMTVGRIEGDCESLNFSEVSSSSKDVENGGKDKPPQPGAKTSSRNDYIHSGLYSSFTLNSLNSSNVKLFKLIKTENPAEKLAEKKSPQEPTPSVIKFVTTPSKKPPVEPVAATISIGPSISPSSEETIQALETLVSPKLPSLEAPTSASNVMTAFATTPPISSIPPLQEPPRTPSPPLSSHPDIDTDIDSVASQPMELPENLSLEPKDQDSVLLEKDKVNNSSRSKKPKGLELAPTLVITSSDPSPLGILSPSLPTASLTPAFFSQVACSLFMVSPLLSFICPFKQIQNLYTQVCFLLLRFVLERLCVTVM
Method in brief: as §1

ETV2 = target: T10, ETV2 (Homo sapiens, UniProt O00321 1-342); details: protein: recombinant; tags: N-terminal GST; dsDNA, one strand shown
T10 sequence: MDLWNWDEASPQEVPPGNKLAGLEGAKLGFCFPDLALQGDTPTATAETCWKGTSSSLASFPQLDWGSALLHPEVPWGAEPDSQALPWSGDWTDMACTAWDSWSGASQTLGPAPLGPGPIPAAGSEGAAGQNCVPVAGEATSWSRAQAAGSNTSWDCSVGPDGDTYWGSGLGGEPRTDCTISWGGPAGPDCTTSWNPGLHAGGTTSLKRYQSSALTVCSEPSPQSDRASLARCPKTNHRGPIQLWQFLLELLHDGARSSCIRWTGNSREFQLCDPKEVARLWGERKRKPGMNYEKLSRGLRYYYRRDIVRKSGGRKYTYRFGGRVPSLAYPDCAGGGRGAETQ
Method in brief: as §1

ELF3 = target: T11, ELF3 (Homo sapiens, UniProt P78545 1-371); details: protein: recombinant; tags: N-terminal GST; dsDNA, one strand shown
T11 sequence: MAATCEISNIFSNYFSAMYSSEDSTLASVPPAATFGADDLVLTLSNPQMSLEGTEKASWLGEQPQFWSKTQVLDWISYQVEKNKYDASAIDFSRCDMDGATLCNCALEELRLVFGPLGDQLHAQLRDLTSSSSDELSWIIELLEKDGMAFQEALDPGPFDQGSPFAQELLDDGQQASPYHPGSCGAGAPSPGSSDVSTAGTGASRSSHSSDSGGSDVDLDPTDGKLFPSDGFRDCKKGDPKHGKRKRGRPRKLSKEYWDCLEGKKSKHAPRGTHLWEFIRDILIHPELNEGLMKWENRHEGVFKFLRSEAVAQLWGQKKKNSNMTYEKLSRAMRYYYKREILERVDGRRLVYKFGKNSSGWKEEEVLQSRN
Method in brief: as §1

CRX = CRX (Homo sapiens, UniProt O43186 1-299); details: protein: recombinant; tags: N-terminal GST; dsDNA, one strand shown
Sequence of CRX (O43186 whole entry): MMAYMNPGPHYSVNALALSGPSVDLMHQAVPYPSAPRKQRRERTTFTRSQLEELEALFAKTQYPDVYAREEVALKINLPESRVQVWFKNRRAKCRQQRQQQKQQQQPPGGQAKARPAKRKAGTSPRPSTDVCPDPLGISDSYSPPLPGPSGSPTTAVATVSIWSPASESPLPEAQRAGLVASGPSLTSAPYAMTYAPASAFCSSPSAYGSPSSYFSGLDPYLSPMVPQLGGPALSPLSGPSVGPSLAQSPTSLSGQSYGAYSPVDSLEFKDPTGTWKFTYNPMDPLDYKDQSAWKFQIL
Method in brief: as §1

ETV1 = ETV1 (Homo sapiens, UniProt P50549 1-477); details: protein: recombinant; tags: N-terminal GST; dsDNA, one strand shown
Sequence of ETV1 (P50549 whole entry): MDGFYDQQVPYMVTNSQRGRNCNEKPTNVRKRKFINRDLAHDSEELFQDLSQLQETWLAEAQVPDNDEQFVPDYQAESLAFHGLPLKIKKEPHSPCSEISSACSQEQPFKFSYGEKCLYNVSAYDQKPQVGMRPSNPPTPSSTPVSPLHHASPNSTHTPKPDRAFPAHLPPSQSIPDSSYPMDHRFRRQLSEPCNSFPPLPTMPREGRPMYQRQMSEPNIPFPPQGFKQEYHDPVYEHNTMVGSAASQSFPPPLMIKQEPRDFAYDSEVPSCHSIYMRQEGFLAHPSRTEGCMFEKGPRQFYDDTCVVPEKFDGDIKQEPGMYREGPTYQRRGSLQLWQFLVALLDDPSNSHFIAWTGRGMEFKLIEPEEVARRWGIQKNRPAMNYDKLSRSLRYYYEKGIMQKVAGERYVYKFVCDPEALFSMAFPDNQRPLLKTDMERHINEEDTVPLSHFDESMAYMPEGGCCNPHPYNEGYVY
Method in brief: as §1

## TGCCTT
FLI1
  binding signal: 1.29 fold enrichment (6-mer frequency, TF over GST control)
ELK1
  binding signal: 1.38 fold enrichment (6-mer frequency, TF over GST control)
GABPA
  binding signal: 1.54 fold enrichment (6-mer frequency, TF over GST control)
ERG
  binding signal: 1.35 fold enrichment (6-mer frequency, TF over GST control)
ELF1
  binding signal: 1.33 fold enrichment (6-mer frequency, TF over GST control)
EHF
  binding signal: 1.3 fold enrichment (6-mer frequency, TF over GST control)
SPI1
  binding signal: 1.44 fold enrichment (6-mer frequency, TF over GST control)
SPIB
  binding signal: 1.35 fold enrichment (6-mer frequency, TF over GST control)
ELK3
  binding signal: 1.24 fold enrichment (6-mer frequency, TF over GST control)
FEV
  binding signal: 1.3 fold enrichment (6-mer frequency, TF over GST control)
ETV5
  binding signal: 1.36 fold enrichment (6-mer frequency, TF over GST control)
HSF1
  binding signal: 1.27 fold enrichment (6-mer frequency, TF over GST control)
SPIC
  binding signal: 1.55 fold enrichment (6-mer frequency, TF over GST control)
ELF4
  binding signal: 1.27 fold enrichment (6-mer frequency, TF over GST control)
ELK4
  binding signal: 1.43 fold enrichment (6-mer frequency, TF over GST control)
ETV2
  binding signal: 1.2 fold enrichment (6-mer frequency, TF over GST control)
ELF3
  binding signal: 1.45 fold enrichment (6-mer frequency, TF over GST control)
CRX
  binding signal: 1.33 fold enrichment (6-mer frequency, TF over GST control)
ETV1
  binding signal: 1.34 fold enrichment (6-mer frequency, TF over GST control)
